This passage reports Potency results from PubChem BioAssay (Tox21).

Structures are written as SMILES. Activity calls are given as the source filed them. Entries that show only a call come without a potency. The call rests on the fitted dose curve; in most records, active means well fitted activation curve with a large enough effect in the repeat runs; inconclusive means weak or mixed curves; inactive means flat fitted curve, though single readings scatter. Peptide text beside a SMILES is read from it.

KiSS-1 receptor (Homo sapiens), sequence (Q969F8 whole entry, looked up): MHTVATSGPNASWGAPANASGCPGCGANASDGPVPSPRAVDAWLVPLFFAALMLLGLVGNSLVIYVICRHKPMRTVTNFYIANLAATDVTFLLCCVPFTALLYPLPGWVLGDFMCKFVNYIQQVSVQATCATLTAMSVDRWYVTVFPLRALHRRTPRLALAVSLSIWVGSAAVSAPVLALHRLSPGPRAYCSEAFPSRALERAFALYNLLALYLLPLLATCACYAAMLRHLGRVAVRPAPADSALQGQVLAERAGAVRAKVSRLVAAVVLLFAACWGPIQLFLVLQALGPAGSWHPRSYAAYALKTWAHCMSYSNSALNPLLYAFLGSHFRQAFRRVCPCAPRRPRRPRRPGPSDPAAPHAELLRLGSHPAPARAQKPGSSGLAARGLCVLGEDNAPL

The assay addresses KiSS-1 receptor (Homo sapiens) (UniProt Q969F8). Put plainly: Human kisspeptin (KISS1R) small molecule agonists, calcium flux assay in KISS1R-HEK293 cells (AID 1920064). To be noted: KISS1R-HEK293, calcium flux fluorescence, agonist; series mostly up to 76.8 µM. The source says:
National Center for Advancing Translational Sciences [NCATS]
Division of Preclinical Innovation [DPI]
U.S. Environmental Protection Agency [EPA]
National Institutes of Environmental Health Sciences [NIEHS]
National Toxicology Program [NTP]
U.S. Food and Drug Administration [FDA]
Kisspeptin and its receptor KISS1R play key roles in mammalian reproduction due to their involvement in the onset of puberty and control of the hypothalamic-pituitary-gonadal axis such as regulates GnRH release from the hypothalamus. The kisspeptin/KISS1R system also plays a direct role in peripheral organs (including the ovary, testis, uterus, and placenta) and is implicated in reproductive diseases such as miscarriage and polycystic ovary syndrome (PCOS). Abnormal KISS1R activity is associated with abnormal puberty, infertility, endometriosis, and hormone-dependent tumors. The KISS1 receptor (KISS1R, also called GPR54), a G-protein-coupled receptor (GPCR), acts (through phospholipase C) to increase intracellular inositol trisphosphate and then release intracellular calcium stores. Cell-based KISS1R-HEK293 assay is using HEK293 cells that have been genetically engineered to express the human KISS1R, which activity can be measured by calcium signaling. A compound/drug can activate (agonist) KISS1R that can be monitored by levels of intracellular calcium.
KISS1R-HEK293 cells developed by Codex Corp contain human KISS1R gene, which was stably integrated into HEK 293 cells. The compound activation can be detected by fluorescence intensity via calcium flux assay. This cell line has been used to screen the Tox21 10K compound library to identify agonists of KISS1R.
KISS1R-Hek293 cells were dispensed at 1500 cells/4uL/well in 1536-well black wall/clear bottom plates using a multidrop dispenser. After the assay plates were incubated at a 37 C/5% CO2 incubator for 18 hours, 4 microL of Calcium Dye Solution was added to each well. The plates were incubated at 37 C for 1 hour. And then 23 nL of compounds dissolved in DMSO, positive controls, or DMSO only was transferred to the assay plate by a pin tool station. The fluorescence intensity in the plates was measured using FDSS 7000EX kinetic plate reader with a filter set of Ex/Em=480/540 for 3 min at 1 sec intervals. Each test compound was measured at 15 concentrations and in triplicates.
With `O=C(OCCOCCOC(=O)c1ccccc1)c1ccccc1`, the Potency entry was “inactive”. For `CCC(C)(O)CCCC(C)C` (stereo not given), the Potency entry was “inactive”.

Turning to `COC(=O)c1ccccc1`, the Potency entry is “inactive”. Turning to `COC(=O)CC(=O)OC`, the Potency result is “inactive”. On to `CC1(C)OC(=O)NC1=O`, for which the Potency entry was “inactive”. For `C/C=C/c1ccc(O)c(OC)c1`, the Potency entry is “inactive”. For the compound `O=C(O)CCCCC1CCSS1` (stereo not given), the Potency result is “inactive”. Turning to `Cc1[nH]c(=O)c(C#N)cc1-c1ccncc1`, the Potency entry was “inactive”.

Consider `CN(C)C`, for which the Potency entry is “inactive”. Next, `C=C(C)CC(C)(C)C`: “inactive”; `CC(=O)C(C)C`: “inactive”; `[Na+]`: “inactive”. As for `COC(=O)[C@H](Cc1ccccc1)NC(=O)[C@@H](N)CC(=O)O` (H-Asp-Phe-OMe), the Potency entry is “inactive”. Regarding `O=Nc1ccc(O)cc1`, the Potency result is “inactive”. As for `C=C1C2CCC(C2)C1(C)C` (stereo not given), the Potency result is “inactive”. Regarding `O=C(O)Cc1c[nH]c2ccccc12`, the Potency result is “inactive”. With `O=C(O)C1=NN(c2ccc(S(=O)(=O)O)cc2)C(=O)C1`, the Potency entry was “inactive”. On to `CCOC(=O)NNc1nncc2ccccc12`, for which the Potency entry was “inactive”. On to `CCCCC(CC)C(=O)O` (stereo not given), for which the Potency result is “inactive”. Consider `CCCCCCOC(C)=O`, for which the Potency result was “inactive”. For the compound `CCCCC(CC)COC(=O)CCCCC(=O)OCC(CC)CCCC` (stereo not given), the Potency entry is “inactive”. With `CC(O)COc1ccccc1` (stereo not given), the Potency entry is “inactive”.

In the case of `NCCN`, the Potency result is “inactive”. `CCCCCCCCCCCCc1ccccc1O`: the Potency entry was “inactive”. With `Cc1cc(=O)[nH]c(C(C)C)n1`, the Potency result is “inactive”. Regarding `O=[N+]([O-])c1ccccc1C(F)(F)F`, the Potency result is “inactive”. As to `CC1(C)OC[C@@H]2O[C@@]3(C(=O)O)OC(C)(C)O[C@H]3[C@@H]2O1`, the Potency result is “inactive”.

On to `OCc1cccnc1`, for which the Potency entry is “inactive”. Take `CNC(=O)Oc1ccc2c(c1)[C@]1(C)CCN(C)[C@@H]1N2C`: the Potency entry is “inactive”. Then `C[C@]12CC[C@@H]3c4ccc(O)cc4C[C@@H](CCCCCCCCCS(=O)CCCC(F)(F)C(F)(F)F)[C@H]3[C@@H]1CC[C@@H]2O` (stereo not given in full), with “inactive”; and `CN(C)CCC(c1ccccc1)c1ccccn1` (stereo not given), with “inactive”; and `Nc1ccc(O)c(C(=O)O)c1`, with “inactive”. For `O=C(OCc1ccccc1)c1ccccc1O`, the Potency result was “inactive”. For the compound `Cn1c([N+](=O)[O-])cnc1COC(N)=O`, the Potency entry is “inactive”. With `COc1cc(C=O)ccc1O`, the Potency result is “inactive”. On to `CCc1cccc(C)c1N`, for which the Potency result was “inactive”. Consider `O=S(=O)(O)c1ccc2nc(-c3ccccc3)[nH]c2c1`, for which the Potency result is “inactive”. Then `CC(CCO)CC(C)(C)C` (stereo not given), with “inactive”; and `CCCCOCCOCCSC#N`, with “inactive”; and `CCCCC(CC)COC(=O)/C=C/c1ccc(OC)cc1` (stereo not given), with “inactive”.
